The structures appear in SMILES notation. Results filed as inconclusive are left out. Calls of active or inactive are those of the source. Calls follow the shape of the dose curve; as a rule, active = well fitted activation curve with a large enough effect in the signal ratio in the repeat runs (not every such curve was filed as active); inconclusive = weak or mixed curves, or effect the other way; inactive = flat fitted curve, though single readings scatter; the % refers to the signal ratio.

The nature of the assay: qHTS assay to identify small molecule agonists of the endoplasmic reticulum stress response signaling pathway (AID 1159516). The settings on record: ESRE-bla HeLa, ER stress beta-lactamase reporter, 5 h; series mostly up to 61 µM. The source says: National Center for Advancing Translational Sciences [NCATS]
NIH Chemical Genomics Center [NCGC]
U.S. Environmental Protection Agency [EPA]
National Institutes of Environmental Health Sciences [NIEHS]
National Toxicology Program [NTP]
U.S. Food and Drug Administration [FDA]
Endoplasmic Reticulum (ER) plays an important role in cellular signaling, protein folding/maturation, stress response, lipid biosynthesis, calcium storage and release etc. Under stress conditions, proteins in ER misfold or unfold, and leading to the expression of ER stress responsive genes. ER stress has been associated with a variety of pathophysiological conditions such as cancer, inflammation, neurodegenerative diseases, diabetes, ischemic heart disease etc. To identify the compounds that induce ER stress response, an ER stress reporter cell line, CellSensor ESRE-bla HeLa (Life Technologies, Carlsbad, CA) containing a beta-lactamase reporter gene under control of the Endoplasmic reticulum Stress Response Element (ESRE) was used to screen Tox21 10K compound library.
Tox21 Assay Protocol Summary:
ESRE-bla HeLa cells were dispensed at 1,500 cells/6 uL of assay medium per well into black wall/clear-bottom 1536-well plates using a Multidrop Combi (ThermoFisher Scientific, Waltham, MA) dispenser. After the assay plates were incubated at 37 C and 5% CO2 for an overnight, 23 nL of compounds dissolved in DMSO, positive controls or DMSO only was transferred to the assay plate by a Pintool station (Kalypsys, San Diego, CA). The assay plates were incubated at 37 C and 5% CO2 for 5 hr. One uL of LiveBLAzer B/G FRET substrate (Life Technologies) was added using a Flying Reagent Dispenser (Aurora Discovery, San Diego, CA) and the plates were incubated at room temperature for 2 hr. Fluorescence intensity (405 nm excitation, 460 nm and 530 nm emissions) was measured using an Envision plate reader (PerkinElmer, Shelton, CT).
Regarding `O=c1n(CC2CO2)c(=O)n(CC2CO2)c(=O)n1CC1CO1` (stereo not given), the call was inactive.
On to `NC12CC3CC(CC(C3)C1)C2`, for which the molecule was classed as inactive.
The entry for `CO[Si](OC)(OC)c1ccccc1` is “inactive”; for `OCCOCCN1CCN(C(c2ccccc2)c2ccc(Cl)cc2)CC1` (stereo not given) it is “inactive”.
With `CNC1(C)C2CCC(C2)C1(C)C` (stereo not given), the outcome was inactive.
For `OCC(CO)N[C@H]1C[C@](O)(CO)[C@@H](O)[C@H](O)[C@H]1O`, the call was inactive.
The result for `CCN1CCCC1CNC(=O)c1cc(S(=O)(=O)CC)c(N)cc1OC` (stereo not given) reads “inactive”; that for `O=C1NCC2(CCN(CCc3ccccc3)CC2)O1`, “inactive”.
For the molecule `Cc1occc(=O)c1OC(=O)C(C)C`, the result was inactive.
With `Cc1ccnc2c1NC(=O)c1cccnc1N2C1CC1`, the call was inactive.
`COc1ccc(CCN2CCC(Nc3nc4ccccc4n3Cc3ccc(F)cc3)CC2)cc1`: the result was inactive.
In the case of `CC(C)(C)c1cc(C(C)(C)C)c(O)c(C(C)(C)C)c1`, the molecule was called inactive.
As for `COC(=O)[C@H]1[C@H]2C[C@@H]3c4[nH]c5cc(OC)ccc5c4CCN3C[C@H]2C[C@@H](OC(=O)c2cc(OC)c(OC)c(OC)c2)[C@@H]1OC`, the result was inactive.
Consider `O=C(Oc1ccccc1)c1ccccc1O`, for which the molecule was called inactive.
For the molecule `CC(C)(C)c1ccccc1`, the molecule was called inactive.
In the case of `COc1ccc(COC(C)=O)cc1`, the outcome was inactive.
With `CCC[C@H](N[C@@H](C)C(=O)N1[C@H](C(=O)O)C[C@@H]2CCCC[C@@H]21)C(=O)OCC`, the outcome was inactive.
For `CCCCN(CCO)CCCC`, the molecule was classed as inactive.
`COC(=O)c1cccc(C(=O)OC)c1`: the outcome was inactive.
For the molecule `O=Cc1ccc(Cl)cc1`, the outcome was inactive.
For `C=C(C)C1CC=C(C)C(OC(C)=O)C1` (stereo not given), the molecule was classed as inactive.
Take `COC(=O)/C=C/c1ccccc1`: the molecule was called inactive.
As for `CC(=O)Nc1ccc(C(=O)CCl)cc1`, the outcome was inactive.
As to `NCCCCCC(=O)O`, the molecule was classed as inactive.
The result for `CCCCC/C=C/CC1CC(=O)OC1=O` (stereo not given) reads “inactive”.
The entry for `Cc1ccc(-c2cc(C(F)(F)F)nn2-c2ccc(S(N)(=O)=O)cc2)cc1` is “inactive”.
For `O=C(O)c1cc(Cl)cc(Cl)c1`, the molecule was called inactive.
`NC(N)=NC(=O)Cc1c(Cl)cccc1Cl`: the molecule was classed as inactive.
`CCC(C)(Oc1ccc(C2(c3ccc(OC(C)(CC)C(=O)O)cc3)CCCCC2)cc1)C(=O)O` (stereo not given): the outcome was inactive.
The result for `CC(=O)OCCOCCOCCOC(C)=O` reads “inactive”.
For the molecule `Cc1cccc(O)c1C`, the molecule was called inactive.
As for `CC(C)CCOCc1ccccc1`, the molecule was classed as inactive.
The entry for `C=CC(=O)OCCCCCCOC(=O)C=C` is “inactive”; for `CCc1cc(C(C)(C)C)c(O)c(C(C)(C)C)c1` it is “inactive”.
As to `CC(C(O)c1ccc(O)cc1)N1CCC(Cc2ccccc2)CC1` (stereo not given), the result was inactive.
The entry for `O=C(Cl)c1cccc(C(=O)Cl)c1` is “inactive”; for `COc1ccc(Cc2cnc(N)nc2N)cc1OC` it is “inactive”.
On to `COC(c1ccccc1)(c1ccccc1)[C@H](Oc1nc(C)cc(C)n1)C(=O)O`, for which the molecule was classed as inactive.
For the molecule `CC(=O)N[C@@H](CS)C(=O)O`, the outcome was inactive.
On to `O=C(O)c1cccc(C(=O)O)c1`, for which the molecule was classed as inactive.

The values are drawn from PubChem BioAssay (Tox21).
